Experimental data: PubChem BioAssay (NCI)
About 83,000 compounds went through this panel and 20% of them were active in at least one assay; those are over-represented in the sample as a whole.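 Each cell line was grown in a 96-well plate and treated with one concentration of compound for 48 hours. Values below 10 were considered active.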 Unmarked numbers belong to inactive results. The source made the active and inactive calls.

Key:
Experiment in all cases: NCI-60 one-dose screen, 48 h (100 = growth as untreated, 0 = no growth, -100 = all killed)
Conditions in all cases: 10 µM unless noted
[1] = tested on: HCT-15 colon
[2] = tested on: HT29 colon
[3] = tested on: SNB-75 CNS
[4] = tested on: SNB-19 CNS
[5] = tested on: U251 CNS
[6] = tested on: PC-3 prostate
[7] = tested on: SK-MEL-5 melanoma
[8] = tested on: UACC-62 melanoma
[9] = tested on: LOX IMVI melanoma
[10] = tested on: SK-MEL-28 melanoma

Row | SMILES | growth [1] | growth [2] | growth [3] | growth [4] | growth [5] | growth [6] | growth [7] | growth [8] | growth [9] | growth [10]
1 | CCC1=C[C@H]2CN(CCc3c([nH]c4ccccc34)[C@@](C(=O)OC)(c3cc4c(cc3OC)N(C)[C@H]3[C@@](O)(C(=O)OC)[C@H](OC(C)=O)[C@]5(CC)[C@@H]6C[C@@H]6CN6CC[C@]43[C@@H]65)C2)C1 | 7.44% (active) | -18.4% (active) | -3.68% (active) | 21.1% | 13% | 29.4% | -25.5% (active) | 17% | 17% | 58.5%
2 | COc1ccc(/C=C/C(=O)Nc2ncnc3nc[nH]c23)cc1 | 92.2% | 96.5% | 82% | 99.7% | 99.4% | 98.1% | 94.8% | 81.8% | 101% | 99.4%
3 | CCOC(=O)CC[C@H](NC(=O)c1ccc(NC)c2ccccc12)C(=O)OCC | 96.1% | 105% | 91.8% | 92.4% | 97.8% | 80.2% | 97.2% | 89.7% | 93.8% | 103%
4 | CN1C(=O)c2cc(Cl)nc3c(NC(=O)c4cccc(Cl)c4)c(Cl)c(NC(=O)c4cccc(Cl)c4)c1c23 | -83.9% (active) | -57.7% (active) | 75.3% | 2.15% (active) | -68.4% (active) | -45.5% (active) | 4.57% (active) | 6.83% (active) | -65.1% (active) | -32.2% (active)
5 | CC(C)C[C@H](C(=O)O)N(C)C(=O)[C@@H]1CCCN1C(=O)[C@H](C)OC(=O)[C@H](CCC(N)=O)NC(=O)[C@@H]1CCC(=O)N1 | 95.9% | 104% | 84.3% | 102% | -37% (active) | 96.6% | 95.6% | 102% | 104% | 103%
6 | C=C(C)[C@@H]1CC[C@]2(C(=O)N3CCN(C)CC3)CC[C@]3(C)[C@H](CC[C@@H]4[C@@]5(C)C/C(=C/c6ccco6)C(=O)C(C)(C)[C@@H]5CC[C@]43C)[C@@H]12 | 46.6% | 25.8% | 68% | 80.1% | 60.9% | 37.2% | 68.9% | 76.1% | 30.1% | 55.7%
7 | C#C[C@@]1(O)[C@@H](CO)O[C@@H](n2ccc3c(N)ncnc32)[C@@H]1O | 2.94% (active) | 2.83% (active) | -25.6% (active) | 7.29% (active) | 3.15% (active) | -21.4% (active) | -52.7% (active) | -16.5% (active) | -68.6% (active) | 63.6%
8 | CCC1S/C(=N\N=C(/C)c2ccc[nH]2)N(c2ccccc2)C1=O (stereo not given) | 96.1% | 87.4% | 105% | 106% | 108% | 94.2% | 79% | 101% | 110% | 110%
9 | O=S(=O)(Nc1nccs1)c1ccc(Nc2nc(-c3ccncc3)cs2)cc1 | 103% | 120% | 84.7% | 101% | 95.2% | 96.8% | 107% | 94.7% | 95.8% | 109%
10 | N#Cc1c(NC(=O)c2cccs2)[n+]([O-])c2cc(C(F)(F)F)ccc2[n+]1[O-] | 117% | 107% | 92.6% | 106% | 104% | 65.1% | 58% | 96.8% | 94.7% | 120%
11 | C=C1C(=O)O[C@H]2[C@H]1CC/C(COC(=O)CCCCCCCCC(=O)OC/C1=C/CC[C@@]3(C)O[C@H]3[C@H]3OC(=O)C(=C)[C@@H]3CC1)=C\CC[C@@]1(C)O[C@@H]21 | -31.6% (active) | -27.5% (active) | 58.4% | 43.8% | 12.1% | -6.62% (active) | -32.6% (active) | -18.8% (active) | -84.7% (active) | -12.8% (active)
12 | O=C1c2ccccc2C(=O)c2c1oc1c2c(=O)[nH]c2ccc(Cl)cc21 | -31.1% (active) | 66.4% | -9.01% (active) | 7.11% (active) | -77.5% (active) | -33.3% (active) | 12.3% | 75.1% | 11.1% | -11.8% (active)
13 | CCOC(=O)c1c(C)nc2c(c1N)/C(=C/c1cccs1)C(=O)N2Cc1ccccc1 | 19.5% | 57.3% | 72.6% | 68.1% | 49.8% | 51.8% | 83.8% | 67.6% | 36.4% | 90.2%
14 | COc1cc(-c2csc(NC(=O)Nc3cc(Cl)cc(Cl)c3)n2)cc(OC)c1OC | 14.5% | 21.9% | -29.2% (active) | 9% (active) | -80.1% (active) | 10.7% | 54.5% | -62.2% (active) | 6.77% (active) | 30.6%
15 | Oc1c(CCl)cc(Cl)cc1Cc1cc(Cl)cc(Cc2cc(Cl)cc(CCl)c2O)c1O | 12.8% | 56.9% | 56.8% | 27.6% | 31.7% | 17.9% | -1.94% (active) | 4.56% (active) | 47.7% | 30%
16 | COc1ccc(/C=C/C(=O)C(CC2CCC2)C(=O)/C=C/c2ccc(OC)c(OC)c2)cc1OC | -35.4% (active) | -51.1% (active) | 64.7% | -13.1% (active) | -68.8% (active) | -8.3% (active) | -76.6% (active) | -65.5% (active) | -75.4% (active) | -4.06% (active)
17 | COc1ccc2[nH]c(-c3ccccc3)c(C=C(C#N)C#N)c2c1 | 36.3% | 17.2% | -5.72% (active) | 73.2% | 35.2% | 13.2% | 8.94% (active) | 22.1% | 42.6% | 44%
18 | COc1cc(/C=C/C(=O)/C=C/c2cc3ccc(Cl)cc3[nH]c2=O)ccc1O | 52.4% | 5.63% (active) | 74.4% | 76.5% | 19.6% | 56.2% | 60.8% | 53.1% | 19.8% | 98.8%
19 | O=C(/C(=C/c1ccc([N+](=O)[O-])cc1)SCc1ccc(F)cc1)c1ccc(Cl)cc1 | 5.41% (active) | 8.59% (active) | 83.3% | 47.4% | 0.994% (active) | 47.4% | 54.2% | 37.5% | 3.68% (active) | 93.1%
20 | CCOC(=O)NC(Cc1ccccc1)c1ccccc1 (stereo not given) | 106% | 97.5% | 100% | 104% | 99.9% | 94.7% | 104% | 97.5% | 94.9% | 115%
21 | COc1cc(C2=NN(C(C)=O)C(c3cccc(Nc4ccnc5cc(C(F)(F)F)ccc45)c3)C2)cc(OC)c1OC (stereo not given) | 39.9% | 22.1% | 76.1% | 60.9% | 58.7% | 25% | 27.8% | 69% | 53.2% | 66.5%
22 | Cc1ccn2c3c(c(C(=O)O)c2c1)C(=O)c1ccccc1C3=O | 58.8% | 39.5% | 87.8% | 50.4% | 74.9% | 84.8% | -98.9% (active) | 0.126% (active) | 48.9% | 46%
23 | Cc1[nH]c(N=Nc2ccccc2)nc1N=Nc1ccccc1 | 22.8% | 31.2% | 45.1% | 47.7% | 15.9% | 36.4% | 48.1% | -19.7% (active) | 3.24% (active) | 52.2%
24 | Cc1cccc2nc3c(n12)C(=O)C(=O)c1ccccc1-3 | 40.8% | 78% | 136% | 61.3% | 43% | 40.2% | 30.2% | -57.4% (active) | 6.44% (active) | 85.7%
25 | CC1(C)Cc2c(Br)c(Br)c(Br)c(OCC(O)CN3CCOCC3)c2O1 (stereo not given) | 88.2% | 64.6% | 94% | 100% | 93.5% | 9.22% (active) | 66.5% | 94.6% | 87.1% | 137%
26 | C=C1C(=O)O[C@H]2[C@H]1CCC(/C=N/c1ncc(Br)cc1N)=C\CC[C@@]1(C)O[C@@H]21 | -45.3% (active) | -18.6% (active) | 85.3% | 44.2% | 47.9% | 26.7% | 39.9% | 22.5% | -75.3% (active) | -25.8% (active)
